The results in this text go back to PubChem BioAssay (EPA / NIEHS).

The test system of test [1] is zebrafish Androgen Receptor (AR), gene 100005148. Briefly: ATG_zfAR_XSP1: Attagene TRANS-FACTORIAL Multi-Species (XSP1) HepG2 Assay for zebrafish Androgen Receptor (AR) (AID 2283771). On the procedure: (§1) ATG_XSP1_multi-species_TRANS is a cell-based, multiplexed assay created by modifying the existing Attagene TRANS-FACTORIAL system to include a panel of nuclear receptors from some or all the following species: human (Homo sapiens), mouse (Mus musculus), frog (Xenopus laevis), zebrafish (Danio rerio), chicken (Gallus gallus), and turtle (Chrysemys picta). The ECOTOX-FACTORIAL format uses HepG2, a human liver cell line, with measurements taken at 24 hours after chemical dosing in a 24-well plate. Xsp1 included 3 nM 6-alpha-fluorotestosterone to partially stimulate the androgen receptor.ATG_zfAR_XSP1 is one of 29 assay components measured or calculated from the ATG_XSP1_multi-species_TRANS assay. It is designed to make measurements of mRNA induction, a form of inducible reporter, as detected with fluorescence intensity signals by Reverse transcription polymerase chain reaction (RT-PCR) and Capillary electrophoresis technology.The assay endpoint ATG_zfAR_XSP1 was analyzed in the positive analysis fitting direction relative to DMSO as the negative control and baseline of activity. Using a type of inducible reporter, measures of mRNA for gain-of-signal activity can be used to understand the reporter gene at the transcription factor-level as they relate to the gene AR. Furthermore, this assay endpoint can be referred to as a primary readout, because this assay has produced multiple assay endpoints where this one serves a reporter gene function. To generalize the intended target to other relatable targets, this assay endpoint is annotated to the nuclear receptor intended target family, where the subfamily is steroidal.
(§2) Human liver HepG2 cells are transiently transfected with multiple reporter transcription units (MRTUs) in 6-well plates using FuGene 6 reagent (Roche; 3 ml FuGene/1 mg DNA). The MRTU constructs are regulated by a cis-regulating element (promoter). […] A major difference between the CIS and TRANS system is that in CIS activities of endogenous TFs are measured, whereas the TRANS assay evaluates changes in activities of exogenous, chimeric NR-Gal4 proteins. […] At the end of 24 hour incubation, total RNA was isolated using TriZol reagent (Invitrogen). The isolated RNA is then reverse-transcribed using oligo(dT) primer and Mo-MLV reverse transcriptase (Invitrogen) with DNAse I (Ambion) treatment for 30 min. The one-tenth of the produced cDNA was amplified by PCR using Taq DNA polymerase (Invitrogen) and two reporter sequence-specific primers. The PCR products were fluorescently labeled by primer extension with 6-arboxyfluorescein (6-FAM) 5'-labeled reporter sequence-specific primer (2 min at 95 C, 20 s at 68 C and 10 min at 72 C) and these products were digested with 5U of HpaI (New England Biolabs) for 2h at 37 C. The fragments were purified using Qiaquick PCR columns (Qiagen), analyzed on an ABI 3130xL genetic analyzer (Applied Biosystems) with peak positions identified by using a set of X-rhodamine (ROX)-labeled MapMarker1000 molecular weight standards (BioVentures). The raw capillary electrophoresis data was processed using Attagraph software (Attagene).

Test [2] deals with zebrafish Estrogen Receptor (ESR1), esr1 (gene 259252) (UniProt P57717). Briefly: ATG_zfER1_XSP1: Attagene TRANS-FACTORIAL Multi-Species (XSP1) HepG2 Assay for zebrafish Estrogen Receptor (ESR1) (AID 2283772). The procedure, abridged: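 Reporter mRNA induction, gauged via RT-PCR/capillary electrophoresis fluorescence relative to DMSO controls, in HepG2 cells transiently carrying GAL4-UAS reporter units; 24 h dosing.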
zebrafish Estrogen Receptor (ESR1), esr1 (gene 259252), sequence (P57717 whole entry, looked up, the tested form may be a part): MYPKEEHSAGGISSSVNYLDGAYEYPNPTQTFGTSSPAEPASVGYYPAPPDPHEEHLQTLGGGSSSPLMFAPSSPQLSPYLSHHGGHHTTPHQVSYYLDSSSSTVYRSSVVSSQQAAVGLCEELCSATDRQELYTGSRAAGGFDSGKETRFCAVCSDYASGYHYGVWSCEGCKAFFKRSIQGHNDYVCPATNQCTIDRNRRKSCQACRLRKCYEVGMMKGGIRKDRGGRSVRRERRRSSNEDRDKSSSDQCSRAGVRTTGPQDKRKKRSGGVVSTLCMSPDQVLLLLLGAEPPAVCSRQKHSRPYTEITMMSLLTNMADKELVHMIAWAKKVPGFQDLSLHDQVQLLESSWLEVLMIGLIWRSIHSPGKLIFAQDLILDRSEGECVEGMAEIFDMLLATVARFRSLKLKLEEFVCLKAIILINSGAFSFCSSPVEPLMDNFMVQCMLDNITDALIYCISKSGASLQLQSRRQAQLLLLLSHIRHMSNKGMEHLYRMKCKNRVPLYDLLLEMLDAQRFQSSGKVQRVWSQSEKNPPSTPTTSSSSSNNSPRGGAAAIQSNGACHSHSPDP

For test [3], the system named is zebrafish Estrogen Receptor (ESR2B), gene 317733. Briefly: ATG_zfER2b_XSP1: Attagene TRANS-FACTORIAL Multi-Species (XSP1) HepG2 Assay for zebrafish Estrogen Receptor (ESR2B) (AID 2283773). On the procedure:
as §1, with “receptor.ATG_zfER2b_XSP1” for “receptor.ATG_zfAR_XSP1”, “ATG_zfER2b_XSP1” for “ATG_zfAR_XSP1”, “ER.” for “AR.”
as §2

For test [4], the system named is frog Estrogen Receptor (ESR2), gene 100174814. The test is described as follows: ATG_frER2_XSP1: Attagene TRANS-FACTORIAL Multi-Species (XSP1) HepG2 Assay for frog Estrogen Receptor (ESR2) (AID 2283774). The method, then:
as §1, with “receptor.ATG_frER2_XSP1” for “receptor.ATG_zfAR_XSP1”, “ATG_frER2_XSP1” for “ATG_zfAR_XSP1”, “ER.” for “AR.”
as §2

Test [5] is described as follows: ACEA_AR_agonist_AUC_viability: ACEA Biosciences xCELLigence Real-Time Cell Analysis on Androgen Receptor Agonism for Viability (AID 2283775).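 For AC50: viability read 80 hours after compound addition.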 In short, it runs like this: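 Read-out is area under the impedance curve at 80 h post-dose in 22Rv1 cells, with DMSO as baseline and signal loss taken as reduced viability. Compounds ran in duplicate from 100 uM final.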
Test [6] is described as follows: ACEA_AR_antagonist_AUC_viability: ACEA Biosciences xCELLigence Real-Time Cell Analysis on Androgen Receptor Antagonism for Viability (AID 2283776).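 Note: 22Rv1 human prostate cancer cells growing on impedance electrode plates; area under impedance growth curve at 80 h after dosing as viability; hits lower the growth signal relative to DMSO meaning cytotoxicity.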 In short, it runs like this: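 22Rv1 prostate cells, continuous dosing up to 100 uM final (0.5% DMSO max), duplicate plates. Growth measured by impedance; AUC at 80 h, loss of signal vs DMSO.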
The subject of test [7] is frog Estrogen Receptor (ESR1), gene 398734. The test is described as follows: ATG_frER1_XSP1: Attagene TRANS-FACTORIAL Multi-Species (XSP1) HepG2 Assay for frog Estrogen Receptor (ESR1) (AID 2283777). The method, then: as §1, with “receptor.ATG_frER1_XSP1” for “receptor.ATG_zfAR_XSP1”, “ATG_frER1_XSP1” for “ATG_zfAR_XSP1”, “ER.” for “AR.”
as §2

For test [8], the system named is zebrafish Estrogen Receptor (ESR2A), gene 317734. The test is described as follows: ATG_zfER2a_XSP1: Attagene TRANS-FACTORIAL Multi-Species (XSP1) HepG2 Assay for zebrafish Estrogen Receptor (ESR2A) (AID 2283778). The procedure, abridged: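 HepG2 cells transiently transfected with GAL4-UAS reporter units driven by a zebrafish ESR2A–Gal4 chimera; 24 h compound exposure with 3 nM 6-alpha-fluorotestosterone present. Reporter mRNA measured by RT-PCR with fluorescent capillary electrophoresis, fitted positive versus DMSO.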

The target of test [9] is chicken Estrogen Receptor (ESR1), ESR1 (gene 396099) (UniProt P06212). The test is described as follows: ATG_chERa_XSP1: Attagene TRANS-FACTORIAL Multi-Species (XSP1) HepG2 Assay for chicken Estrogen Receptor (ESR1) (AID 2283779). The method, then: as §1, with “receptor.ATG_chERa_XSP1” for “receptor.ATG_zfAR_XSP1”, “ATG_chERa_XSP1” for “ATG_zfAR_XSP1”, “ER.” for “AR.”
chicken Estrogen Receptor (ESR1), ESR1 (gene 396099), sequence (P06212 whole entry, looked up): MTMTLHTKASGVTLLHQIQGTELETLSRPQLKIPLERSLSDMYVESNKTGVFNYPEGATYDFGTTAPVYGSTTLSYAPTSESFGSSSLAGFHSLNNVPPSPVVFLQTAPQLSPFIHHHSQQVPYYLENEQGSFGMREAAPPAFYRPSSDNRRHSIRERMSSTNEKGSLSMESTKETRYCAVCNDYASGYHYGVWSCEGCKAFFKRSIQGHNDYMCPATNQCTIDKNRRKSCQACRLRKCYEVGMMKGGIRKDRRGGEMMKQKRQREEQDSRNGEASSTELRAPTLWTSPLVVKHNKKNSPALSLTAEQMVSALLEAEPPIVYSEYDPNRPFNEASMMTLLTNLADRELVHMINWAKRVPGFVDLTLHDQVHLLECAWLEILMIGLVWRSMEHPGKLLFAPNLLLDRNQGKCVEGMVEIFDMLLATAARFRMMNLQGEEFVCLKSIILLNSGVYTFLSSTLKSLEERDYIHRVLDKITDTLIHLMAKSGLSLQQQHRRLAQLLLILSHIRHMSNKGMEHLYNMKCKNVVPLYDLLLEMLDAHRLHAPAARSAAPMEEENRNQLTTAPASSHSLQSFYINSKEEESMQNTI
as §2

Test [10] concerns the target Estrogen receptor (Homo sapiens) (UniProt P03372). The test is described as follows: ATG_hERa_XSP1: Attagene TRANS-FACTORIAL Multi-Species (XSP1) HepG2 Assay for human Estrogen Receptor (ESR1) (AID 2283780). The procedure, abridged: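 HepG2 cells transiently transfected with GAL4-UAS reporter units and chimeric NR-Gal4 constructs; 24 h after dosing, reporter mRNA quantified by RT-PCR and capillary electrophoresis. Medium contained 3 nM 6-alpha-fluorotestosterone; activity fitted as gain-of-signal versus DMSO.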

Values joined by “and” are separate entries in the source; they are usually repeats but may differ in a detail not shown here. Identical values can stand only once. Results filed as inconclusive are left out. Active and inactive are the calls of the source. Rule for the calls: active = hit-call score of the fitted dose curve at least 0.9, where 1 is the maximum; inconclusive = response in the unintended direction; inactive = score below 0.9.

Estrogen receptor (Homo sapiens), sequence (P03372 whole entry, looked up, the tested form may be a part): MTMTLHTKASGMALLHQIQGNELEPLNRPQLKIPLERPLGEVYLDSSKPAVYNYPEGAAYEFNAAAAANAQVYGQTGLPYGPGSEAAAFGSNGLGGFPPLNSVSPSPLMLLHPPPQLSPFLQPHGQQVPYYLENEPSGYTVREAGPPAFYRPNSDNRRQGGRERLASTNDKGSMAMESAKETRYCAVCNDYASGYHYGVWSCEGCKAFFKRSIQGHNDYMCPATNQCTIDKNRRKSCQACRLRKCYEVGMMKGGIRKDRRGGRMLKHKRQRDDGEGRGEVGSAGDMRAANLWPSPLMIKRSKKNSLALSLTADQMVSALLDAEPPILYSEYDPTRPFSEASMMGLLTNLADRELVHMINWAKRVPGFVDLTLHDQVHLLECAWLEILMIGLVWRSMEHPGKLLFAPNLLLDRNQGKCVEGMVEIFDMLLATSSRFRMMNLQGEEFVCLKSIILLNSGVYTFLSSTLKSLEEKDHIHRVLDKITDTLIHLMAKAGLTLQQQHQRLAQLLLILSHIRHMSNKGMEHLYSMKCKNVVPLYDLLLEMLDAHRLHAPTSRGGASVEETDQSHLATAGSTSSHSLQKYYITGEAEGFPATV

Usually AC50 stands for the concentration giving half of the maximal activity seen. `CC(C)(c1ccccc1)c1ccc(O)cc1`: the compound was called inactive in test [1] and in [8]. Further, the AC50 was 1.67 µM (active) in [2]; 0.882 µM (active) in test [3]; 0.525 µM (active) in test [4]; 12.1 µM (active) in test [5]; 13.3 µM (active) in test [6]; 0.232 µM (active) in [7]. Also, the AC50 in test [9] was 1.98 µM (active); in test [10] it was 0.3 µM (active).

Turning to `Cc1cc(-c2ccc(N)c(C)c2)ccc1N`, the compound was called inactive in test [5]. In addition, the AC50 in test [6] is 7.2 µM (active) and 2.03 µM (active).

Regarding `ClC(Cl)=C(c1ccc(Cl)cc1)c1ccc(Cl)cc1`, the outcome in test [1], in test [2], in [7] and in [9] was inactive. Further, the half-maximal activity concentration (AC50) in test [3] was 5.92 µM (active); in test [4], 3.83 µM (active); in test [5], 29.6 µM (active); in test [6], 21.4 µM (active); in test [8], 10 µM (active); in test [10] it was 4.53 µM (active).

In the case of `Cc1cc2c3c(c1)C(c1ccccc1)=N[C@@H](NC(=O)c1ccncc1)C(=O)N3CC2`, the half-maximal activity concentration (AC50) in test [5] and in test [6] was 50 µM (active) each time.

As for `CC(C)(O)C(=O)Nc1ccc([N+](=O)[O-])c(C(F)(F)F)c1`, the AC50 in test [3] is 15.4 µM (active); in test [5], 84 µM (active); in test [6], 10.9 µM (active). For the same compound, the outcome in [4], in [8] and in [10] was inactive.

With `CN(C)c1nc(=O)n(C2CCCCC2)c(=O)n1C`, the outcome in [5] and in [6] was inactive.

In the case of `COS(=O)(=O)OC`, the compound was called inactive in test [5] and in test [6].

As for `Cc1ccccc1O`, the result in [5] and in test [6] was inactive.

As to `Cc1ccccc1CO[C@@H]1C[C@@]2(C(C)C)CC[C@]1(C)O2`, the AC50 was 76.7 µM (active) in [5] and 63.6 µM (active) in [6].

In the case of `C1CC2OC2CC1C1CO1` (stereo not given), the compound was called inactive in test [5] and in test [6].

Consider `CCC(C)(CC)c1cc(NC(=O)c2c(OC)cccc2OC)on1`, for which the call in test [5] and in [6] was inactive.

Take `O=C(O)C(F)(F)C(F)(F)C(F)(F)C(F)(F)C(F)(F)C(F)(F)C(F)(F)C(F)(F)F`: the AC50 in test [5] was 74.2 µM (active); in test [6] it was 72 µM (active).

For the compound `OCC(O)CO`, the call in test [5] and in test [6] was inactive.

As for `Clc1ccc(C(Cl)(Cl)Cl)cc1`, the compound was called inactive in test [5] and in test [6].

`Sc1ccccc1`: the outcome in [5] and in test [6] was inactive.

Consider `CCOCCOC(C)=O`, for which the call in [5] and in test [6] was inactive.

As for `Cc1ccc(O)c(C)c1`, the call in test [5] and in [6] was inactive.

On to `O=C(NC(=O)c1cc(F)c(F)cc1Cl)Nc1cc(F)ccc1N1CCC(C(=O)O)CC1`, for which the compound was classed as inactive in [5] and in [6].

On to `c1cc2ccc3cccc4ccc(c1)c2c34`, for which the compound was called inactive in test [5]. In addition, the AC50 in [6] is 21.4 µM (active).

Consider `O=C(NC(=O)c1c(F)cccc1F)Nc1cc(Cl)c(OC(F)(F)C(F)F)c(Cl)c1`, for which the AC50 in [5] is 50 µM (active); in test [6], 42.2 µM (active).
